Records with an inconclusive call do not appear. The source made the active and inactive calls. Calls come from the whole dose curve; as a rule, active = well fitted curve in the direction sought with a large enough effect; inconclusive = small, poorly fitted or top-dose-only effect, or another doubt; inactive = no such curve, though single readings can be large; an effect the other way counts as inactive or inconclusive.
How the values were obtained:
[1] = system: CRL-7250; assay: Cytotoxic Profiling of Annotated Libraries Using Quantitative High-Throughput Screening (AID 1296008); settings: Five cell lines viability, CellTiter-Glo ATP luminescence, 48-72 h; max response: hits give low values; note: nearly all actives have a fitted effect of over 60% in size; for max response: % is set by controls: 0 for no effect and ±100 for the full control effect
Procedure, shortened: (§1)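 Cells exposed to compounds for 48 or 72 hr at 37 degrees Celsius. Viability read as ATP-coupled luminescence with CellTiter-Glo after 10 min at room temperature.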

[2] = system: HEK293; assay: as above; settings: Five cell lines viability, CellTiter-Glo ATP luminescence, 48-72 h; max response: hits give low values
Procedure, shortened: as §1

[3] = system: HaCat; assay: as above; settings: Five cell lines viability, CellTiter-Glo ATP luminescence, 48-72 h; max response: hits give low values
Procedure, shortened: as §1

[4] = system: KB-3-1; assay: as above; settings: Five cell lines viability, CellTiter-Glo ATP luminescence, 48-72 h; max response: hits give low values
Procedure, shortened: as §1

[5] = system: NIH3T3; assay: as above; settings: Five cell lines viability, CellTiter-Glo ATP luminescence, 48-72 h; max response: hits give low values
Procedure, shortened: as §1

[6] = system: HEK293T; assay: qHTS assay to identify novel small-molecules to repurpose for Merkel cell carcinoma treatment (AID 1296009); settings: MCC and control cell lines, CellTiter-Glo viability, 72 h; series mostly up to 44.8 µM; note: nearly all actives have a fitted effect of over 60% in size
Procedure, shortened: (§2)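 Dose-response viability screen; 72 hr exposure at 37 degree celsius; CellTiter-Glo added, 10 min room temperature, luminescence read; RLUs scaled between no-cell and DMSO wells.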

[7] = system: NIH3T3; assay: as above; settings: MCC and control cell lines, CellTiter-Glo viability, 72 h; at 44.8 µM (top of the series) unless noted
Procedure, shortened: as §2

[8] = system: C33A; assay: Primary qHTS to identify gynecologic anti-cancer compounds using libraries of approved drugs and bioactive compounds (AID 1345084); settings: Gynecologic cancer cell panel viability, ATPlite luminescence, 48 h; series mostly up to 57.5 µM; note: % is set by controls: 0 for no effect and ±100 for the full control effect; nearly all actives have a fitted effect of over 55% in size
Procedure, shortened: (§3)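 Cell viability after 48 h drug treatment, ATPlite luminescence readout; five doses.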

[9] = system: CAOV3; assay: as above; settings: Gynecologic cancer cell panel viability, ATPlite luminescence, 48 h; series mostly up to 57.5 µM
Procedure, shortened: as §3

[10] = system: CASKI; assay: as above; settings: Gynecologic cancer cell panel viability, ATPlite luminescence, 48 h; series mostly up to 57.5 µM
Procedure, shortened: as §3

[11] = system: Es-2; assay: as above; settings: Gynecologic cancer cell panel viability, ATPlite luminescence, 48 h; series mostly up to 57.5 µM
Procedure, shortened: as §3

[12] = system: HeLa; assay: as above; settings: Gynecologic cancer cell panel viability, ATPlite luminescence, 48 h; series mostly up to 57.5 µM
Procedure, shortened: as §3

CC1(C)C(=O)C(C)(C)c2cc(C(=O)Nc3ccc(C(=O)O)cc3)ccc21
inactive: max response [1] 2.14% | outcome [2] | max response [3] -8.59% | outcome [4] | outcome [5] | Potency [6] | outcome [7] | Potency [8] | Potency [9] | Potency [10] | Potency [11] | Potency [12]

COC1=CC(=O)O[C@@H](/C=C/c2ccccc2)[C@@H]1O
inactive: outcome [1] | outcome [2] | max response [3] 4.5% | outcome [4] | outcome [5] | Potency [6] | outcome [7] | Potency [8] | Potency [9] | Potency [10] | Potency [11] | Potency [12]

CC1(C)CCC(C)(C)c2cc([C@@H](O)C(=O)Nc3ccc(C(=O)O)cc3F)ccc21
inactive: max response [1] -3.37% | outcome [2] | max response [3] -6.8% | outcome [4] | outcome [5] | Potency [6] | outcome [7] | Potency [8] | Potency [9] | Potency [10] | Potency [11] | Potency [12]

Nc1nc(CC(=O)Nc2ccc(CCNCC(O)c3ccccc3)cc2)cs1 (stereo unspecified)
inactive: max response [1] 2.98% | outcome [2] | max response [3] -9.93% | outcome [4] | outcome [5] | Potency [6] | outcome [7] | Potency [8] | Potency [9] | Potency [10] | Potency [11] | Potency [12]

N#CC1C(=O)Nc2scc(-c3ccc(-c4ccccc4O)cc3)c2C1=O (stereo unspecified)
inactive: max response [1] -4.61% | outcome [2] | max response [3] 1.11% | outcome [4] | outcome [5] | Potency [6] | outcome [7] | Potency [8] | Potency [9] | Potency [10] | Potency [11] | Potency [12]

C[C@@H]1O[C@@H](O[C@H]2[C@H](OC(=O)C34CCC5(C)C(=CCC6C7(C)CC(O)C(O[C@@H]8O[C@H](C(=O)O)[C@@H](O)[C@H](O)[C@H]8O)C(C)(C(=O)O)C7CCC65C)C3CC(C)(C)CC4O)O[C@H](C)[C@@H](O)[C@@H]2O)[C@H](O)[C@@H](O[C@@H]2OC[C@](O)(CO)[C@H]2O[C@@H]2O[C@H](CO)[C@@H](O)[C@H](O)[C@H]2O)[C@H]1O (stereo partly specified)
inactive: max response [1] -4.39% | outcome [2] | max response [3] -8.41% | outcome [4] | outcome [5] | outcome [6] inactive [at 9.27 µM] | outcome [7] inactive [at 9.27 µM] | activity change, negative = cytotoxicity [8] -3.41% [at 6.55 µM] | activity change, negative = cytotoxicity [9] 7.58% [at 6.55 µM] | activity change, negative = cytotoxicity [10] 3.56% [at 6.55 µM] | activity change, negative = cytotoxicity [11] -1.29% [at 6.55 µM] | activity change, negative = cytotoxicity [12] -4.39% [at 6.55 µM]

C=CCc1ccc(O[C@@H]2O[C@H](CO[C@@H]3O[C@H](CO)[C@@H](O)[C@H](O)[C@H]3O)[C@@H](O)[C@H](O)[C@H]2O)c(O)c1
inactive: max response [1] -24.9% | outcome [2] | max response [3] -10.9% | max response [4] -2.46% | outcome [5] | Potency [6] | outcome [7] inactive [at 17.4 µM] | Potency [8] | Potency [9] | Potency [10] | Potency [11] | Potency [12]

CC[C@H](/C=C/[C@@H](C)[C@H]1CC[C@H]2[C@@H]3CC=C4C[C@@H](O)CC[C@]4(C)[C@H]3CC[C@]12C)C(C)C
inactive: max response [1] -4.85% | outcome [2] | max response [3] 0.322% | outcome [4] | outcome [5] | outcome [6] inactive [at 4.96 µM] | outcome [7] inactive [at 4.96 µM] | activity change, negative = cytotoxicity [8] 8.42% [at 6.55 µM] | activity change, negative = cytotoxicity [9] 7.88% [at 6.55 µM] | activity change, negative = cytotoxicity [10] 17.1% [at 6.55 µM] | activity change, negative = cytotoxicity [11] 0.911% [at 6.55 µM] | activity change, negative = cytotoxicity [12] -1.7% [at 6.55 µM]

OC[C@H]1O[C@@H](Oc2ccc(O)c3cccc(O)c23)[C@H](O)[C@@H](O)[C@@H]1O
inactive: outcome [1] | outcome [2] | max response [3] -1.01% | max response [4] 3.57% | outcome [5] | Potency [6] | outcome [7] | Potency [8] | Potency [9] | Potency [10] | Potency [11] | Potency [12]

O=C(O)c1cc(O)c2cccc(O)c2c1O[C@@H]1O[C@H](CO)[C@@H](O)[C@H](O)[C@H]1O
inactive: max response [1] -1.91% | outcome [2] | max response [3] 2.74% | max response [4] 4.95% | outcome [5] | Potency [6] | outcome [7] | Potency [8] | Potency [9] | Potency [10] | Potency [11] | Potency [12]

CC1CCC2(C(=O)OC3OC(COC4OC(CO)C(O)C(O)C4O)C(O)C(O)C3O)CCC3(C)C(=CCC4C5(C)CCC(O)C(C)(C(=O)O)C5CCC43C)C2C1(C)O (stereo unspecified)
inactive: outcome [1] | outcome [2] | max response [3] -9.13% | max response [4] 0.532% | outcome [5] | outcome [6] inactive [at 9.27 µM] | outcome [7] inactive [at 9.27 µM] | activity change, negative = cytotoxicity [8] -3.16% [at 11.6 µM] | activity change, negative = cytotoxicity [9] 16.9% [at 11.6 µM] | activity change, negative = cytotoxicity [10] 8.05% [at 11.6 µM] | activity change, negative = cytotoxicity [11] 5.49% [at 11.6 µM] | activity change, negative = cytotoxicity [12] -4.94% [at 11.6 µM]

C=CCc1ccc(O[C@@H]2O[C@H](CO[C@@H]3O[C@@H](C)[C@H](O)[C@@H](O)[C@H]3O)[C@@H](O)[C@H](O)[C@H]2O)cc1
inactive: max response [1] -0.302% | outcome [2] | max response [3] 4.55% | max response [4] 2.9% | outcome [5] | Potency [6] | outcome [7] inactive [at 17.4 µM] | Potency [8] | Potency [9] | Potency [10] | Potency [11] | Potency [12]

CC(=O)O[C@H]1CC[C@@]2(CI)C(=CC[C@@H]3[C@@H]2CC[C@]2(C)[C@@H]([C@H](C)CCCC(C)C)CC[C@@H]32)C1
inactive: max response [1] -3.01% | outcome [2] | max response [3] 4.89% | outcome [4] | outcome [5] | outcome [6] inactive [at 9.27 µM] | outcome [7] inactive [at 9.27 µM] | activity change, negative = cytotoxicity [8] 15% [at 11.6 µM] | activity change, negative = cytotoxicity [9] 9.25% [at 11.6 µM] | activity change, negative = cytotoxicity [10] -2.47% [at 11.6 µM] | activity change, negative = cytotoxicity [11] -1.33% [at 11.6 µM] | activity change, negative = cytotoxicity [12] 10.9% [at 11.6 µM]
